Max activity data for 46 molecules are collected here from PubChem BioAssay AID1259418 (Broad Institute, 2018).

Out of some 3,400 compounds screened, about 840 (25%) were called active. Not shown: some 11% with an inconclusive outcome. The list is a sample of the results. Measured potencies and affinities stand elsewhere. Values without a mark were called inactive.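 How the source made its calls: active means fitted half-maximal concentration of signal decrease at or below twice the sample's top tested concentration; inconclusive means flat curve between -70 and -30 percent, or poor fit; inactive means flat within 30 percent, signal rise, or potency above limit.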

This assay can be described thus: T. gondii growth inhibition with IFN-gamma, dose response, cell-based, ME49Luc, HeLa, luciferase, 72 h (AID 1259418). To be noted: T. gondii ME49Luc in IFN-y HeLa, active compounds read low, -100% = high-dose IFN-γ control wells; at 19.5 µM unless noted.
On to `COc1ccccc1-c1nc(C)c(-c2ccc(SCc3ccccc3)nn2)s1`, for which the max activity was -5.61% [at 0.68 µM].

For the molecule `COc1ccc2c(c1)NC1(CCN(C(=O)c3ccc(Br)cc3)CC1)c1cccn1-2`, the max activity was 15.6% [at 0.68 µM].

In the case of `O=C(NCc1cccnc1)C1CCN(Cc2cc3ccccc3n2Cc2cccc(Cl)c2)CC1`, the max activity is -5.31% [at 5 µM].

Take `Cc1ccc(Cn2c(CN3CCC(C(=O)N4CCCC4)CC3)cc3ccccc32)cc1`: the max activity was 17.8% [at 2.6 µM].

Regarding `Cc1cccc(Cn2c(CN3CCC(C(=O)NCCCN4CCCC4=O)CC3)cc3ccccc32)c1`, the max activity is 13.5%.

On to `O=C(C1CCN(Cc2cc3ccccc3n2Cc2cccc(Cl)c2)CC1)N1CCCC1`, for which the max activity was -6.26% [at 1.35 µM].

Turning to `O=C(NCCCN1CCCC1=O)C1CCN(Cc2cc3ccccc3n2Cc2ccccc2)CC1`, the max activity is -6.87% [at 2.6 µM].

For the molecule `O=C(NCCN1CCCC1)C1CCN(Cc2cc3ccccc3n2Cc2cccc(Cl)c2)CC1`, the max activity is -8.03% [at 1.35 µM].

Turning to `CC(C)C(=O)Nc1ccc(-c2nc(-c3ccccc3)co2)cc1`, the max activity is -22.2% [at 10 µM].

As for `Cc1ccc(OCC(=O)Nc2ccc(-c3nc(-c4cc(C)ccc4C)co3)cc2)cc1`, the max activity was 6.76% [at 10 µM].

Consider `CCc1ccccc1Nc1ncnc2c1cnn2-c1ccc(C)cc1C`, for which the max activity was 12.3% [at 0.68 µM].

Take `COc1ccc(OC)c(S(=O)(=O)N2CCC[C@@H]2C(=O)NCCc2csc(C)n2)c1`: the max activity was 4.67%.

Turning to `COc1cccc(-c2nc3c(s2)CN(S(=O)(=O)c2ccc(C(C)C)cc2)CC3)c1`, the max activity was -7.98% [at 2.6 µM].

Regarding `Cc1cccc(-c2nc(Cn3nnc(-c4nc(-c5ccc(F)cc5)no4)c3C)c(C)o2)c1`, the max activity was 16.4% [at 10 µM].

`OC[C@H]1O[C@@H](n2cnc3c(NC4CCCC4)nc(Cl)nc32)[C@H](O)[C@@H]1O`: the max activity was 22.4%.

In the case of `Cc1ccc2[nH]c(C(=O)N3CCCC3)c(NC(=O)c3ccc(Cl)cc3)c2c1`, the max activity is 45.1% [at 5 µM].

Take `COc1ccccc1-c1nc(Cn2nnc(-c3nc(-c4ccc(C)c(C)c4)no3)c2C)c(C)o1`: the max activity was 8.96% [at 0.68 µM].

As for `Cc1cccc(C(=O)Nc2c(C(=O)N3CCN(c4ccccn4)CC3)[nH]c3ccc(C)cc23)c1`, the max activity is -10.7% [at 5 µM].

As to `CN(C)CCOCC12CCCOC1CCN(C(=O)c1cccn1C)C2` (stereo unspecified), the max activity was 9.21%.

As to `O=C(CC1Nc2c3ccccc3nc(=S)n2C1=O)NC1CCCCC1` (stereo unspecified), the max activity is 24.9% [at 0.68 µM].

Take `O=C(Cn1c(=O)c(S(=O)(=O)c2ccccc2)cc2ccccc21)NCc1ccco1`: the max activity is 8.5% [at 0.16 µM].

Turning to `Cc1cccc(Cn2c(CN3CCC(C(=O)NCc4cccnc4)CC3)cc3ccccc32)c1`, the max activity was 15.7% [at 10 µM].

As for `CCN1CCCC1CNC(=O)C1CCN(Cc2cc3ccccc3n2Cc2ccc(Cl)cc2)CC1` (stereo unspecified), the max activity was 9.45%.

In the case of `CCN1CCCC1CNC(=O)C1CCN(Cc2cc3ccccc3n2Cc2ccccc2C)CC1` (stereo unspecified), the max activity is 14% [at 2.6 µM].

Regarding `O=C(NCc1cccnc1)C1CCN(Cc2cc3ccccc3n2Cc2cccc(F)c2)CC1`, the max activity is 12.1% [at 0.16 µM].

On to `O=C(C1CCN(Cc2cc3ccccc3n2Cc2cccc(F)c2)CC1)N1CCCC1`, for which the max activity was 8.62%.

As to `CCN1CCCC1CNC(=O)C1CCN(Cc2cc3ccccc3n2Cc2cccc(Cl)c2)CC1` (stereo unspecified), the max activity is 22% [at 10 µM].

As to `O=C(NCc1cccnc1)C1CCN(Cc2cc3ccccc3n2Cc2ccccc2)CC1`, the max activity was 21.3% [at 1.35 µM].

Consider `CCc1nc(OCC(=O)Nc2ccc(Cl)c(Cl)c2)c2ccccc2n1`, for which the max activity was -17.2%.

Turning to `Cc1ccc(CNC(=O)Nc2ccc(-c3nc(-c4cc(C)ccc4C)co3)cc2)cc1`, the max activity is -8.13% [at 5 µM].

Turning to `COc1ccc(CC(=O)N2CCC3(CC2)Nc2cc(OC)ccc2-n2cccc23)cc1`, the max activity is 20.2% [at 10 µM].

On to `COc1ccc(-c2nc(Nc3ccc(Br)cc3F)c3ccccc3n2)cc1`, for which the max activity was 21.7%.

Turning to `O=C(NCCc1csc(-c2ccccc2)n1)[C@H]1CSCN1C(=O)COc1ccccc1`, the max activity was 9.43%.

On to `Cc1ccc2c(c1C)-n1cccc1C1(CCN(C(=O)c3cccc(Cl)c3)CC1)N2`, for which the max activity was 6.45%.

Consider `O=C(C1CCCCC1)N1[C@@H](CO)[C@@H]2c3ccccc3N(S(=O)(=O)c3ccccc3)C[C@@H]21`, for which the max activity is 38.7%.

Take `O=C(C1CCCCC1)N1[C@H](CO)[C@@H]2c3ccccc3N(S(=O)(=O)c3ccccc3)C[C@@H]21`: the max activity is 26.4%.

`O=C(NCc1cncc2c1CCN(Cc1cccc(F)c1)C2)C1CC1`: the max activity is 11.5%.

For `O=C(CCc1ccccc1)Nc1ccc(-c2nc(-c3ccccc3)co2)cc1`, the max activity was 120% [at 10 µM].

As to `O=C(c1cccc(F)c1)N1CCCCN2[C@H](C1)[C@H](c1ccc(C#CC3(O)CCCC3)cc1)[C@@H]2CO`, the max activity is -13.9% [at 2.6 µM].

`O=C(Nc1cccc(F)c1)N1CCCCN2[C@H](C1)[C@@H](c1ccc(C#Cc3cccnc3)cc1)[C@@H]2CO`: the max activity is -8.44% [at 0.6 µM].

For the molecule `O=C(c1cccc(F)c1)N1CCCCN2[C@H](CO)[C@H](c3ccc(C#CC4(O)CCCC4)cc3)[C@H]2C1`, the max activity is -28.8% [at 21 µM].

In the case of `CCN(CCCNc1nc(-c2ccc(OC)cc2)nc2ccccc12)c1cccc(C)c1`, the max activity is 21.1%.

`COc1ccc(NC(=O)CN2CCC3(CC2)N=C(c2ccc(F)cc2)C(=O)N3)c(OC)c1`: the max activity is -31.1% [at 0.35 µM].

With `COc1ccc(-c2nc(N3CCN(Cc4ccc5c(c4)OCO5)CC3)c3ccccc3n2)cc1`, the max activity was 17.4% [at 2.6 µM].

Turning to `Cc1ccc(N2CCN(c3nc(-c4ccc(Cl)cc4)nc4ccccc34)CC2)c(C)c1`, the max activity is 25.4%.

Consider `CCOc1ccccc1NC(=O)COc1nc(CC)nc2ccccc12`, for which the max activity is -13.2% [at 0.35 µM].
